# Source: PubChem
# T cruzi growth-1 – T. cruzi intracellular proliferation inhibitors, primary screen, cell-based, beta-gal Tulahuen parasites, NIH3T3 host, luminescence | T. cruzi beta-gal in NIH3T3, GalScreen luminescence, 90 h | inhibition, % at 8.34 µM | 5.9% of 77,000 active | AID 624255, 2012;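 active = mean inhibition above about 93%, with at least 55% of replicates each passing it, limit read from the data, passing the limit was not always enough; inconclusive = only one of those two conditions holds; inactive = neither condition holds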
# C diff growth – C. difficile growth inhibitors, primary screen, HTS; Clostridium difficile clinical isolate growth, OD600, 24 h; stronger effect = lower value; growth activity, negative = inhibition, % at 16 µg/mL (by protocol); 0.25% of 86,000 active; AID 1259249, 2017;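 active = mean growth activity at or below -80% and every replicate also at or below -80%; inconclusive = mean at or below -80% but some replicate above -80%; inactive = mean growth activity above -80%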;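 also: 0% = DMSO wells and -100% = levofloxacin 16 µg/mL wells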
# Pf Dd2 growth – P. falciparum Dd2 growth inhibitors, primary screen, SYBR Green fluorescence, single dose replicates | 72 h; stronger effect = lower value | activity change, % at 10 µM | 2.3% of 94,000 active; in the data active = activity change below about -80%; inconclusive = no clear call, values can overlap the other calls
# T cruzi growth-2 – T. cruzi intracellular proliferation inhibitors, confirmation, cell-based, NIH3T3 host, beta-gal parasite, luminescence, cherry-pick | AID 651739, 2012 | shares compounds with T cruzi growth-1 | 72% of 5,600 active | T. cruzi beta-gal in NIH3T3, GalScreen luminescence, 90 h | inhibition, % at 8.35 µM;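 active = mean replicate inhibition above about 95% and at least 55% of replicates individually reaching it, limit read from the data; inconclusive = only one of the two criteria is met; inactive = neither criterion is met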
# T cruzi growth-3 – inhibitors of intracellular T. cruzi replication, confirmation, NIH3T3 host cells, beta-gal parasites, cherry-pick, set 2; shares compounds with T cruzi growth-1; T. cruzi beta-gal in NIH3T3, GalScreen luminescence, 90 h; inhibition, % at 2.09 µM; 21% of 5,600 active; AID 651740, 2012;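 active = mean inhibition above about 95%, with at least 55% of replicates also reaching it, limit read from the data; inconclusive = meets just one of the two conditions; inactive = meets neither condition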;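 also: plate controls were neutral control median for no effect and positive control median for full effect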
# NIH3T3 tox – cytotoxicity in mouse NIH/3T3 fibroblasts, confirmation, cytotoxicity control for T. cruzi proliferation inhibitor project, cell-based, cherry-pick, single point; shares compounds with T cruzi growth-1; NIH/3T3 viability, CellTiter-Glo ATP luminescence, 90 h; cytotoxicity (signal decrease), % at 8.35 µM; 14% of 5,600 active; AID 651742, 2012;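 active = mean signal decrease across replicates above about 35% based on untreated-well scatter, with enough replicates individually passing, limit read from the data; inconclusive = no rule stated though some were filed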;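 also: 0% = median of neutral control wells and 100% = median of positive control wells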
# 3T3 cytotox 2 – NIH/3T3 fibroblast cytotoxicity, confirmation, cytotoxicity control, cell-based, cherry-pick, single point, set 2 | shares compounds with T cruzi growth-1 | NIH/3T3 viability, CellTiter-Glo ATP luminescence, 90 h | inhibition, % at 24.9 µM | 56% of 5,600 active | AID 651744, 2012;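 active = mean loss of cell viability signal at or above a set limit, and enough replicates individually reaching it; inconclusive = meets only the mean limit or only the replicate share; inactive = meets neither condition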;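 also: 0% = median of neutral control wells and 100% = median of positive control wells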
# Numbers without * were called inactive; ? = inconclusive; . = no result shown. Sampled rows, rich in hits. Any-hit rate of the full collection: about 6.8%.
SMILES,T cruzi growth-1,C diff growth,Pf Dd2 growth,T cruzi growth-2,T cruzi growth-3,NIH3T3 tox,3T3 cytotox 2
COC(=O)C[C@@H]1CC[C@H]2[C@@H](COc3ccc(NC(=O)c4ccccc4F)cc3C(=O)N2C)O1,-48.0,6.9,.,.,.,.,.
Cc1ccc(-c2ccc3c(c2)O[C@@H](CN(C)C(=O)NC(C)C)[C@@H](C)CN([C@@H](C)CO)S3(=O)=O)cc1,70.0,1.4,-25.5,.,.,.,.
O=C(Nc1cc(F)ccc1F)N1CCCCN2[C@H](C1)[C@H](c1ccc(-c3ccccc3)cc1)[C@@H]2CO,99.2*,19.9,-6.9,107.6*,60.5,29.9,20.0
Cc1cccc(-c2ccc([C@H]3[C@@H](CO)N4CCCCN(S(=O)(=O)c5ccccc5C)C[C@@H]34)cc2)c1,111.2*,-7.3,-12.8,112.3*,88.8,8.8,-2.5
CCCC(=O)Nc1ccc2c(c1)OC[C@H](C)N(Cc1cccc(F)c1)C[C@H](C)[C@H](OC)CN(C)C2=O,48.3,.,-52.9,.,.,.,.
C[C@H]1CN([C@@H](C)CO)S(=O)(=O)c2ccc(C3=CCCC3)cc2O[C@H]1CN(C)Cc1cccnc1,89.5,1.2,-37.1,.,.,.,.
COCC(=O)N1[C@H](CO)[C@H](c2ccc(C#CCC3CCCC3)cc2)[C@@H]1C#N,88.9,2.2,-27.6,.,.,.,.
C[C@@H]1CN([C@H](C)CO)S(=O)(=O)c2ccc(C3=CCCC3)cc2O[C@@H]1CN(C)C(=O)Cc1ccncc1,81.7,2.0,-49.3,.,.,.,.
CO[C@H]1CN(C)C(=O)c2cc(NC(=O)c3nc4ccccc4s3)ccc2OC[C@H](C)N(Cc2ccncc2)C[C@H]1C,90.2,-3.8,.,.,.,.,.
CCCC#Cc1ccc2c(c1)O[C@@H](CN(C)CCC)[C@H](C)CN([C@@H](C)CO)S2(=O)=O,99.2*,.,-56.6,101.3*,62.5,39.3*,103.7*
C/C=C/c1cnc2c(c1)C(=O)N([C@@H](C)CO)C[C@@H](C)[C@H](CN(C)C(=O)C1CCOCC1)O2,-18.0,-0.4,38.7,.,.,.,.
C[C@@H]1CCCCO[C@@H](CN(C)Cc2ccc(C(F)(F)F)cc2)[C@H](C)CN([C@@H](C)CO)C(=O)c2cc(NC(=O)NC3CCCCC3)ccc2O1,?,-2.6,-9.8,98.0*,117.9*,10.7,-8.1
CC(C)CC#Cc1ccc2c(c1)O[C@@H](CN(C)C(=O)Nc1ccccc1F)[C@@H](C)CN([C@H](C)CO)S2(=O)=O,107.7*,-6.2,-77.6,106.2*,?,-12.6,98.8*
CO[C@H](CN(C)S(=O)(=O)c1ccc(Cl)cc1)[C@H](C)CN(Cc1ccccc1Cl)[C@@H](C)CO,77.4,.,-25.2,.,.,.,.
COc1ccc(S(=O)(=O)N2CCCCN3[C@H](CO)[C@@H](c4ccc(C#CCC(C)C)cc4)[C@@H]3C2)cc1,37.8,2.7,-19.4,.,.,.,.
Cc1ccccc1S(=O)(=O)N1CCCCN2[C@H](C1)[C@H](c1ccc(-c3ccccc3)cc1)[C@@H]2CO,107.3*,1.7,2.3,101.8*,74.7,-0.5,47.9*
CCC(=O)N[C@@H]1CC[C@H](CC(=O)NCCN2CCCCC2)O[C@@H]1CO,-101.8,.,12.6,.,.,.,.
C[C@@H]1CCCCO[C@@H](CN(C)C(=O)Nc2cccc3ccccc23)[C@H](C)CN([C@@H](C)CO)C(=O)c2cc(NS(C)(=O)=O)ccc2O1,116.1*,7.8,-37.0,-32.4,9.1,-12.4,-14.2
